PLK1 PBD block: blocks phosphopeptide binding to human PLK1 polo-box domain. Potency, µM, without a hit: max response, negative = inhibition, hits mostly inhibitors. Plk1 PBD binding of FITC phosphopeptide, fluorescence polarization. AID 720504. 2.8% of 360,000 active. P53350; further: series mostly up to about 57 µM; on the % scale 0 is the no-effect control and ±100 the full control effect; nearly all actives have a fitted effect of over 65% in size
JMJD2A Tudor inh: inhibitors of human JMJD2A Tudor domain. O75164. AlphaScreen JMJD2A-Tudor / H3K4me3 peptide binding. Potency, µM (highest dose often 114 µM), without a hit: at the top dose activity change, negative = inhibition, actives largely listed as inhibitors. 4.4% of 390,000 active. AID 504339; further: on the % scale 0 is the no-effect control and ±100 the full control effect; nearly all actives have a fitted effect of over 50% in size
HP1b binding inh: inhibitors of HP1-beta chromodomain binding to methylated histone tails; Potency, µM (top dose mostly 114 µM), without a hit: at the top dose activity change, negative = inhibition, hits mostly inhibitors; 0.56% of 390,000 active; P83916; AlphaScreen HP1-beta / biotin-H3K9me3 peptide binding; further: nearly all actives have a fitted effect of over 70% in size
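Compound inhibition of the preformed complex between 50 nM HP1-beta and 50 nM biotinylated H3K9me3 peptide was read by AlphaScreen. Buffer was PBS pH 7.4 with 0.01% Tween-20. Incubations ran 30 min at room temperature, with 10 ug/mL donor/acceptor beads.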
Sfp PPTase inh: inhibitors of Bacillus subtilis Sfp phosphopantetheinyl transferase. 3.5% of 310,000 active. Biochemical Sfp PPTase activity, qHTS. Potency, µM, for inactives: largest response in the series, negative = inhibition, hits mostly inhibitors. Q9F4F7. AID 1490;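 further: the enzyme is Sfp with the accession as filed and its product quenches rhodamine fluorescence; 0% = enzyme reaction without inhibitor and -100% = no enzyme wells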
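Compounds were incubated with enzyme (final 15 nM) for 15 min at room temperature before substrate addition started the reaction. Fluorescence at 525 nm excitation, 598 nm emission was recorded immediately and after 30 minutes.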
G9a inh: inhibitors of human histone lysine methyltransferase G9a; Q96KQ7; G9a H3K9 monomethylation, AlphaScreen, 2 h; Potency, µM (highest dose often 102 µM), for the others: at the highest dose activity, negative = inhibition, usual class: inhibitors; 8.8% of 350,000 active; AID 504332; further: on the % scale 0 is the no-effect control and ±100 the full control effect; nearly all actives have a fitted effect of over 75% in size
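Compounds were preincubated with 20 nM G9a for 15 min, after which biotinylated H3K9 peptide (500 nM) and SAM (20 uM) started a 2 h room-temperature reaction. Monomethylated product was quantified by antibody-based AlphaScreen chemiluminescence.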
BAZ2B inh: inhibitors of human BAZ2B bromodomain. AID 504333. Potency, µM (highest dose often 114 µM), for inactives: at the top dose activity change, negative = inhibition, most hits filed as inhibitors. AlphaScreen BAZ2B-H3K14Ac peptide displacement. Q9UIF8. 4.4% of 360,000 active; further: on the % scale 0 is the no-effect control and ±100 the full control effect; nearly all actives have a fitted effect of over 60% in size
Target sequence (Q9UIF8 whole entry, looked up): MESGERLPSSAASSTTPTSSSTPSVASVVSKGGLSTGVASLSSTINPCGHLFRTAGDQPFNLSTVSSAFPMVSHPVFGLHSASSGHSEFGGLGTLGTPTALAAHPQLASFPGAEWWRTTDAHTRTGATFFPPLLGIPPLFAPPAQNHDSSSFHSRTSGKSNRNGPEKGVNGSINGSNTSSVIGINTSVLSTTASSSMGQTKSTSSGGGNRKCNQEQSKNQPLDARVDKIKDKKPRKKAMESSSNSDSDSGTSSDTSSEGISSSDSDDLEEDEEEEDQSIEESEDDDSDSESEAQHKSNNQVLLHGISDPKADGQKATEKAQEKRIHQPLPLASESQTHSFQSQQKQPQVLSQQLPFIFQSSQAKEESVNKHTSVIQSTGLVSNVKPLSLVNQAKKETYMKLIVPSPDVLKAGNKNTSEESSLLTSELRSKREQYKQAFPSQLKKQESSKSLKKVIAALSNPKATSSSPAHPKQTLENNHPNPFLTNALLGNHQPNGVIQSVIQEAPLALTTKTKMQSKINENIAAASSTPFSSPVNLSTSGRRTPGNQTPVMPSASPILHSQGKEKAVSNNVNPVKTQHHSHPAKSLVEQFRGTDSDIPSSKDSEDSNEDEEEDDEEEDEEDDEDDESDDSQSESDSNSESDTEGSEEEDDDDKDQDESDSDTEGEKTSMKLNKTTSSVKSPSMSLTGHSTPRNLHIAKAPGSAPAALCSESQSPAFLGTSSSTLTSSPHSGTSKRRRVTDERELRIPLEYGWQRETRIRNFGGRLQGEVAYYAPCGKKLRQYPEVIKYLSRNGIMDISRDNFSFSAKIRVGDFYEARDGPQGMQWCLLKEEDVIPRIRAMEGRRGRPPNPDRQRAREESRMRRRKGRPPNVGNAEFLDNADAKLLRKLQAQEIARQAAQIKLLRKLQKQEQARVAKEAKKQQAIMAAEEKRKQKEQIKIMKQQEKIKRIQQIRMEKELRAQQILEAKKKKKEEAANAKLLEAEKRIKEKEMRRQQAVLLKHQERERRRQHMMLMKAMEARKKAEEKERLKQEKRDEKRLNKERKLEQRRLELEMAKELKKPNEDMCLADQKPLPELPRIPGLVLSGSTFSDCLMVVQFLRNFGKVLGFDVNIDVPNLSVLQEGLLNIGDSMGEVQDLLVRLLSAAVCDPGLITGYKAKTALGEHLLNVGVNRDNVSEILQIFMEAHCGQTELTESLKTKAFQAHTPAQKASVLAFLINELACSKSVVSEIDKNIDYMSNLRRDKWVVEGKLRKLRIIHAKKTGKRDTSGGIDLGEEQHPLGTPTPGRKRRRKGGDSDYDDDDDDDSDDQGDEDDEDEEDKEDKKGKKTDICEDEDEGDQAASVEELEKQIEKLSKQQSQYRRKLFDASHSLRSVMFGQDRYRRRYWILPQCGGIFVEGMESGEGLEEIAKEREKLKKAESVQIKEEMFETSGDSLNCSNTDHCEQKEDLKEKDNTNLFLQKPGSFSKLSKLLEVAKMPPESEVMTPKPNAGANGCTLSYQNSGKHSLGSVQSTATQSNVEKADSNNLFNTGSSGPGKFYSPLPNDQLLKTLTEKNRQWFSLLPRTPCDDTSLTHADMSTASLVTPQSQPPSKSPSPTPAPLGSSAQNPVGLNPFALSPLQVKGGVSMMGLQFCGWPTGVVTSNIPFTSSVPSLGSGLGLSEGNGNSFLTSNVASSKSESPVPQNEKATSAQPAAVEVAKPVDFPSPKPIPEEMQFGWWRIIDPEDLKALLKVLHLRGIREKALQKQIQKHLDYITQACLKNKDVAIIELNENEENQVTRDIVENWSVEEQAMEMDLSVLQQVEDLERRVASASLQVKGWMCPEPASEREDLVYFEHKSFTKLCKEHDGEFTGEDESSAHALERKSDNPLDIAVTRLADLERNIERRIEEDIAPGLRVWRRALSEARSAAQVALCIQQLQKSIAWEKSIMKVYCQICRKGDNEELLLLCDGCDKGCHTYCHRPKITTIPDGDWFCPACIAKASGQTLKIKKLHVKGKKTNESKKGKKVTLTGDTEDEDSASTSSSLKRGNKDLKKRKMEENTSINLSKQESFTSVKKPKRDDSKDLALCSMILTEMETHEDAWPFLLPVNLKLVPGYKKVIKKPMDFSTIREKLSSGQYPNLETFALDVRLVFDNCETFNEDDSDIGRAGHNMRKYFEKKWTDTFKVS
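AlphaScreen luminescence quantifies BAZ2B engagement of H3K14Ac peptide; the protein and biotinylated peptide are both at 50 nM final, buffer PBS pH 7.4 with 0.01% Tween-20, all steps at room temperature.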
Active calls of the source: *; ? = inconclusive; · = not tested or not shown; [ ] = another dose, or the depositor's remark. A selection: hits, their analogues and other compounds. The true share with any hit is near 12%. The call rests on the fitted dose curve; in most records, active means well fitted curve in the direction sought with a large enough effect; inconclusive means small, poorly fitted or top-dose-only effect, or another doubt; inactive means no such curve, though single readings can be large; an effect the other way counts as inactive or inconclusive. Potency means the concentration at half of the fitted maximal effect.

SMILES	PLK1 PBD block	JMJD2A Tudor inh	HP1b binding inh	Sfp PPTase inh	G9a inh	BAZ2B inh
CC(=O)Nc1ccc(N2CCC(C)CC2)c([N+](=O)[O-])c1	1.4%	-24.6%	-17.7%	14.0%	?	?
CCOC(=O)CSc1ccc(S(=O)(=O)N(C)C2CCCCC2)cc1[N+](=O)[O-]	-8.0%	56.2µM*	-20.0%	22.3%	?	?
Cc1ccc(NC(=O)Nc2nnc(N(C)Cc3ccccc3)s2)cc1	·	1.0%	47.2%	·	-21.9%[59 µM]	-1.6%
COC(=O)[C@@]1(Cc2ccc(OC)cc2)[C@H]2c3cc(C(=O)N(C)C)n(Cc4ccc(C)o4)c3C[C@H]2CN1C(=O)c1ccccc1	·	·	·	25.1µM*	·	·
CC1=NN(C(N)=S)C(=O)C1N=Nc1cccc(C)c1 (centres undefined)	-5.2%	-24.6%	20.1%	-0.4%	31.0%[59 µM]	2.2%
O=C(Oc1oc(-c2ccco2)nc1C=Nc1ccccc1)c1ccco1	2.99µM*	-14.0%	33.4%	11.2µM*	?	-5.0%
O=S(=O)(Nc1cccc(-c2ccc(N3CCOCC3)nn2)c1)c1ccc(F)c(C(F)(F)F)c1	·	-34.2%	21.7%[57 µM]	·	-2.7%[59 µM]	-7.2%
COc1ccccc1C(=O)NCC(=O)NCC1(N2CCCCC2)CCCCC1	-8.6%	-4.3%	9.2%	·	-6.5%	4.0%
COc1ccc(Cc2nnc(NC(=O)c3cccc(F)c3)s2)cc1OC	4.4%	0.7%	31.5%	-11.9%	10.9%[12.7 µM]	-1.9%
Cc1ccc2nc(Nc3nc(-c4ccccc4)cc(=O)[nH]3)nc(C)c2c1	-3.9%	-16.5%	27.7%	14.6%	14.5%	-1.8%
Cc1ccccc1CN1CCCN(CC(=O)Nc2ccc(F)cc2)S1(=O)=O	·	-15.7%	37.3%	·	-2.1%[59 µM]	-8.6%
CC(=O)Oc1ccc(N2C(=O)c3cccc4c([N+](=O)[O-])ccc(c34)C2=O)cc1	-2.8%	-10.6%	7.2%	-3.5%	·	6.2%
C#CCOCCOCCOCCNc1nc(N2CCN(C(=O)Cn3cc(CCO)nn3)CC2)nc(N2CCN(C(=O)[C@H](C(C)C)n3cc(CCO)nn3)CC2)n1	-6.7%	-18.1%	11.3%	-11.6%	44.7µM*	?
Cc1ccccc1S(=O)(=O)NCc1cccnc1	-5.1%	-4.3%	39.8%	18.0%	13.3%	1.2%
CC(C)(CCCCCCCCCCC(C)(C)CC(=O)O)CC(=O)O	·	·	·	0.6%	·	·
CC(C)Nc1nc(NC(C)C)nc(C(=O)OCCO)n1	-8.6%	50.1µM*	29.6%	-16.2%	?	35.5µM*
Cc1ccc(/C(O)=C2/C(=O)C(=O)OC2c2ccc(Cl)cc2)cc1 (centres undefined)	?	79.4µM*	-8.3%	2.0%	?	-29.3%[57.1 µM]
C#CCOCCOCCOCCNc1nc(N2CCOCC2)nc(N2CCN(C(=O)Cn3cc(CC(C)O)nn3)CC2)n1 (centres undefined)	-7.0%	-18.3%	21.5%	23.9%	79.4µM*	-14.2%
O=C(Nc1c2c(nn1-c1ccccc1)CS(=O)C2)c1ccc2c(c1)OCO2 (centres undefined)	-14.7%	-13.2%	11.9%	6.8%	·	-12.2%
O=C(Nc1cccc(-c2ccc(N3CCCCC3)nn2)c1)c1ccco1	-8.5%	-15.9%	10.2%	·	50.1µM*	-26.0%
Cc1ccc(CNC(=O)C2=CCN(S(=O)(=O)c3ccc(C)cc3)CC2)cc1	·	·	·	-13.8%	31.6µM*	2.5%
COc1ccc(NC(=O)C(C)n2nnc3sc(-c4ccccc4)cc3c2=O)cc1Cl (centres undefined)	·	79.4µM*	?	·	2.82µM*	-27.3%
ON(CCc1ccccn1)CCc1ccccn1	-12.8%	14.1µM*	-6.1%	·	·	·
O=C(COc1ccccc1)NC1C(=O)N2C(C(=O)O)=C(Cl)CSC12 (centres undefined)	?	79.4µM*	0.0%	-18.3%	35.5µM*	79.4µM*
COc1ccccc1N1CCN(Cc2cc(=O)c(OCC(=O)NC3CCCC3)co2)CC1	-11.3%	-9.8%	9.6%	·	-3.5%[0.501 µM]	3.1%
CC1CCCCC1NC(=O)CCNS(=O)(=O)c1ccc(Cl)cc1 (centres undefined)	0.6%	2.3%	56.2%	10.6%	19.0%	-2.8%
c1ccc(-c2cn(-c3ccccc3)c3ncnc(N4CCCCC4)c23)cc1	0.8%	-25.7%	15.7%	-12.6%	?	-13.0%
CCC(C(=O)OC)n1nnc2sc(-c3ccccc3)cc2c1=O (centres undefined)	·	4.7%	69.8%	·	13.9%[59 µM]	6.4%
CSc1nc(NCCCN(C)C)c2c3c(sc2n1)CN(C)CC3	·	·	·	6.9%	50.1µM*	-5.7%

Screens from PubChem.
